Measured values reported in PubChem BioAssay AID1159580 (chemical genetic matrix, 2015).
About 2,000 (36%) of roughly 5,500 compounds were called active. Inconclusive results (about 18%) are left out. No stated cut-off is given here; in the data, active means normalized growth mostly below about 0.91 (no sharp cut-off); inconclusive means no clear call, values can overlap the other calls; inactive means mostly above about 0.92. Some of the results follow.

Assay: chemical genetic growth profiling, strain panel (AID 1159580);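 further: tested at 20 µM; growth read once vehicle control cultures reached saturation at 30 °C; 1 = growth at the plate median or of vehicle wells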
Settings: growth OD

Measured: normalized growth

CSC1=NCN(Cc2ccccc2)CN1
inactive: S. cerevisiae deletion strains, locus YAL013W, strain DEP1, stronger effect = lower value 0.991 | S. cerevisiae deletion strains, locus YBR229C, strain ROT2, stronger effect = lower value 0.996 | S. cerevisiae deletion strains, locus YDL101C, strain DUN1, stronger effect = lower value 1 | S. cerevisiae deletion strains, locus YDR150W, strain NUM1, stronger effect = lower value 1.01 | S. cerevisiae deletion strains, locus YEL061C, strain CIN8, stronger effect = lower value 0.981 | S. cerevisiae deletion strains, locus YGR078C, strain PAC10, stronger effect = lower value 1 | S. cerevisiae deletion strains, locus YHR030C, strain SLT2, stronger effect = lower value 1.02 | S. cerevisiae deletion strains, locus YHR087W, strain rtc3, stronger effect = lower value 1 | S. cerevisiae deletion strains, locus YJR043C, strain POL32, stronger effect = lower value 1 | S. cerevisiae deletion strains, locus YJR075W, strain HOC1, stronger effect = lower value 0.99 | S. cerevisiae deletion strains, locus YLR039C, strain RIC1, stronger effect = lower value 0.969 | S. cerevisiae deletion strains, locus YLR058C, strain SHM2 (second series), stronger effect = lower value 1.01 | S. cerevisiae deletion strains, locus YLR085C, strain ARP6, stronger effect = lower value 0.954 | S. cerevisiae deletion strains, locus YLR262C, strain YPT6, stronger effect = lower value 0.972 | S. cerevisiae deletion strains, locus YML094W, strain GIM5, stronger effect = lower value 0.981 | S. cerevisiae deletion strains, locus YMR219W, strain ESC1, stronger effect = lower value 0.986 | S. cerevisiae deletion strains, locus YMR263W, strain SAP30, stronger effect = lower value 1 | S. cerevisiae deletion strains, locus YNL153C, strain GIM3, stronger effect = lower value 1.02 | S. cerevisiae deletion strains, locus YNL298W, strain CLA4 (second series), stronger effect = lower value 1 | S. cerevisiae deletion strains, locus YNL322C, strain KRE1, stronger effect = lower value 0.972 | S. cerevisiae deletion strains, locus YNR030W, strain Alg12, stronger effect = lower value 0.977 | S. cerevisiae deletion strains, locus YPL055C, strain LGE1, stronger effect = lower value 1.06 | S. cerevisiae deletion strains, locus YPL241C, strain CIN2, stronger effect = lower value 0.987 | S. cerevisiae deletion strains, locus YPR135W, strain CTF4, stronger effect = lower value 1.1 | S. cerevisiae strains, strain wild type, stronger effect = lower value 0.98
